Results from PubChem BioAssay AID1240 (Sanford-Burnham Center for Chemical Genomics, 2008).
Hit rate of the full screen: of about 50,000 compounds, about 800 (1.6%) showed an effect of 50% or more. This excerpt belongs to a sample that is enriched for strong results.

What follows are compounds tested against Bcl-2-like protein 10 (Homo sapiens) (UniProt Q9HD36) (assay: TR3 peptide-Bcl-B binding displacers, biochemical primary FP assay, phenotype converters (AID 1240;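 also: 0% = Bcl-B with tracer peptide and DMSO and 100% = tracer peptide lacking Bcl-B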)). Settings: GST-Bcl-B / FITC-TR3 peptide fluorescence polarization; stronger effect = higher value; compound at 3.75 mg/L.
Bcl-2-like protein 10 (Homo sapiens), sequence (Q9HD36 whole entry, looked up): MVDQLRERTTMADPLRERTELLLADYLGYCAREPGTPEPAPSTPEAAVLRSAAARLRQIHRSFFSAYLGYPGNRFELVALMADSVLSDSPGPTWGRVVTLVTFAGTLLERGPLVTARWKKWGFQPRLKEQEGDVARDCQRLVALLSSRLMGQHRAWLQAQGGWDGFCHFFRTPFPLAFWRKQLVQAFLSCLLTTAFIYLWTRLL
For `CN1CCN(c2c([N+](=O)[O-])c(=O)n(C)c3ccccc23)CC1`, the displacement was -4.8%. Compound `CCOc1cc(/C=C2/C(=O)NC(=O)N(c3ccc(OC)cc3)C2=O)ccc1OCCOc1ccc([N+](=O)[O-])cc1` has a displacement of -0.9%. In the case of `Cc1cc(N2C(=O)NC(=O)/C(=C\c3ccco3)C2=O)ccc1Br`, the displacement is reported as 74%. For `O=C1c2ccccc2C(=O)N1CCc1nc2ccccc2c(=O)n1-c1ccc(Br)cn1`, the displacement was -10.3%. `COCCOC(=O)c1ccc(NC(=O)c2ccccc2CCc2ccccc2)cc1` gave a displacement of 7.1%. `CCOc1ccccc1NC(=O)c1cc(C(=O)OC)cc([N+](=O)[O-])c1` gave a displacement of -7.1%. Work on `O=C1/C(=C/c2ccco2)SC(=S)N1c1cccc(C(F)(F)F)c1` yielded a displacement of 15.4%. With `COc1ccc2noc3c2c1C(=O)c1ccccc1-3` the displacement was 127%. `O=c1[nH]c2ccccc2nc1/C=C(\O)c1cccs1` gave a displacement of 98.7%. In the case of `COc1ccc(/C=C2\C(=O)NC(=O)N(c3cccc(Br)c3)C2=O)c(C)c1`, the displacement is reported as -5.7%. Work on `CCOc1cc(OCC)cc(C(=O)Nc2ccc(-c3nc4ccc(C)cc4o3)cc2)c1` yielded a displacement of -16.6%. With `O=[N+]([O-])c1ccc(COc2ccccc2/C=N/Nc2nc3ccccc3s2)cc1` the displacement was -2.1%. For `CCC1=NN2C(=N)/C(=C/c3ccc(F)cc3)C(=O)N=C2S1`, the displacement was 7.5%. `CCCC1=NN2C(=N)/C(=C/c3ccc(OCc4ccc(F)cc4)c(OCC)c3)C(=O)N=C2S1` gave a displacement of -6.7%. `COc1cccc(C2NC(=S)NC(C)=C2C(=O)Nc2cccc(Cl)c2)c1` (stereo not drawn) showed a displacement of -14%. For `CCOC(=O)C(C(=O)OCC)=C1Sc2ccccc2N1C`, the displacement was 13.4%. Compound `CC1=NN(C(N)=S)C2(O)CC3C(C12)C3(C)C` (stereo not drawn) has a displacement of 7.5%. Work on `O=C(O)CCCN1C(=O)/C(=C\c2ccc(-c3ccc(Br)cc3)o2)SC1=S` yielded a displacement of -65.6%. For `O=C1S/C(=C/c2ccc(-c3ccc(F)cc3)o2)C(=O)N1c1ccccc1`, the displacement was 12.2%. `COc1ccc(CSCC(=O)O)cc1C(=O)O` showed a displacement of -8.5%. `COc1ccc(Br)cc1C1C(C(=O)OCCOC(C)C)=C(C)NC2=C1C(=O)CCC2` (stereo not drawn) showed a displacement of -2.6%. `Cc1c(C(=O)O)cccc1-n1c(C)ccc1C` was tested, and the displacement was 85.4%. Work on `Cc1cc(C)nc(NS(=O)(=O)c2ccc(NC(=S)NC(=O)c3ccc(Br)cc3)cc2)n1` yielded a displacement of 2.6%. With `COc1ccc(S(=O)(=O)N(CC(=O)N2CCN(c3ccccc3)CC2)c2ccc(C)cc2)cc1OC` the displacement was 6.1%. `COc1ccc(NC(=O)CN(c2ccccc2Cl)S(C)(=O)=O)cc1OC` was tested, and the displacement was 3.6%. For `CCOC(=O)C1=C(c2ccccc2)N=c2s/c(=C\c3ccc(O)c(OC)c3)c(=O)n2C1c1ccccc1OC` (stereo not drawn), the displacement was 43.3%. Work on `CC(=O)Nc1ccc(S(=O)(=O)Nc2cccc(C)c2C)cc1` yielded a displacement of 12.9%. In the case of `COC(C)(C)c1cc(-c2cccc3ccccc23)nc(N)n1`, the displacement is reported as 0%. `CCOC(=O)C1CCN(S(=O)(=O)c2ccc(F)cc2)CC1` was tested, and the displacement was -8%. `COc1cc(/C=C2/SC(=S)N(CC(=O)N3CCOCC3)C2=O)cc(OC)c1OC` showed a displacement of 13.2%. `CCOC(=O)C1=C(C)N=c2s/c(=C/c3ccc(Cl)cc3)c(=O)n2C1c1ccccc1` (stereo not drawn) gave a displacement of 90.8%. Compound `N#C/C(=C\c1ccc(-c2cccc(Cl)c2)o1)c1ccc(Cl)cc1` has a displacement of -3.8%. Work on `COc1ccc(/C=C2\SC(=O)NC2=S)cc1` yielded a displacement of 67.8%. In the case of `CN1CCc2c(sc3c2C(=O)NC(c2ccc4ccccc4c2)N3)C1` (stereo not drawn), the displacement is reported as 83%. Work on `Cc1ccc(-c2nc3cc(Cl)cc(Cl)c3o2)cc1NC(=O)c1ccc2c(c1)OCCO2` yielded a displacement of 6.6%. Work on `COc1ccc(-c2cc(CC(=O)c3ccccc3)cc(-c3ccc(OC)cc3)n2)cc1` yielded a displacement of 7.7%. Work on `COc1ccc(-c2csc(/C(C#N)=C/c3sccc3C)n2)cc1OC` yielded a displacement of 181%. `O=C(COc1ccccc1F)Nc1nc(-c2cccs2)c(NC(=O)c2ccccc2)s1` gave a displacement of 14.6%. In the case of `O=C(/C=C/c1ccc(-c2cccc([N+](=O)[O-])c2)o1)c1ccc(F)cc1`, the displacement is reported as 3.4%. `Cc1cc(/C=C2/NC(=O)NC2=O)c(C)n1-c1ccc(N2CCOCC2)cc1` gave a displacement of -5.1%. With `O=C(/C=C/c1ccc(-c2cccc([N+](=O)[O-])c2)o1)c1ccco1` the displacement was 79.3%. With `CC(C)(C)c1cc(C(=O)N/N=C\c2ccc(Cl)cc2)n[nH]1` the displacement was -5.3%. `Cc1ccc(/C=C/C(=O)Nc2ccc([N+](=O)[O-])cc2)o1` showed a displacement of 11.8%. `CCOC(=O)CSc1nnc2c3ccccc3n(CC)c2n1` showed a displacement of -10.4%. With `COCC(=O)Nc1ccc2ccccc2c1` the displacement was -2.7%. With `CCN1C(=O)/C(=C\c2ccc(F)cc2)C(C(=O)OC)=C1C` the displacement was 34.2%. Work on `COc1ccc(/C=C2/SC(=O)N(CC(=O)Nc3ccc(C)c(C)c3)C2=O)cc1OC` yielded a displacement of 67%. `Cc1ccccc1OCC(=O)N1CCCc2ccccc21` showed a displacement of -4.9%. In the case of `CCOC(=O)c1ccc(-c2ccc(/C=C3/C(=O)NN(c4cccc(Cl)c4)C3=O)o2)cc1`, the displacement is reported as -1.9%. `COC(=O)c1c(N)sc(C(=O)Nc2ccccc2OC)c1C` gave a displacement of 1.7%. In the case of `O=C(COc1ccc(Cl)cc1Cl)OCc1ccccc1`, the displacement is reported as -9.2%. `O=C(CCN1C(=O)/C(=C\c2cccs2)SC1=S)Nc1ccccc1C(=O)O` was tested, and the displacement was 19.8%. For `O=c1oc(-c2ccccc2Cl)nc2ccc(-c3ccc4nc(-c5ccccc5Cl)oc(=O)c4c3)cc12`, the displacement was 11.6%. In the case of `CCOC(=O)c1sc(NC(=O)c2ccc(Cl)cc2Cl)nc1C`, the displacement is reported as 17%. `CCc1ccc(OCC(=O)Nc2ccc(-c3nc4ccccc4o3)c(O)c2)cc1` was tested, and the displacement was 0.8%. Work on `Cc1ccc(NC(=O)/C=C/c2ccccc2)cc1` yielded a displacement of -3.5%. `O=C1OC(c2ccc(Cl)cc2)=C/C1=C\c1ccc2c(c1)OCO2` gave a displacement of -19.4%. With `O=C(CCN1C(=O)c2ccccc2C1=O)NC1CCCC1` the displacement was 8.5%. For `CCOC(=O)C1=C(c2ccccc2)N=c2s/c(=C\c3ccc(O)c(OC)c3)c(=O)n2C1c1ccc(OC)cc1` (stereo not drawn), the displacement was 104%. `CCOc1ccc(C=Nc2ccc3c(c2)nc(C)n3C)cc1` gave a displacement of 6.5%. For `COc1cc(/C=c2/sc3nc4ccccc4n3c2=O)cc(I)c1OCc1ccccc1`, the displacement was 74.2%. With `N#C/C(=C/c1ccc(-c2cc(Cl)ccc2Cl)o1)C(=O)O` the displacement was 2%. `O=C(CSc1nnc(-c2ccncc2)n1-c1ccccc1)c1ccc(F)cc1` was tested, and the displacement was -2.7%.
